Pf growth 96h: Primary qHTS for delayed death inhibitors of the malarial parasite plastid, 96 hour incubation | P. falciparum luciferase reporter growth, 96 h | Potency, µM (highest dose often 28.7 µM), usual class: inhibitors | 6.9% of 320,000 active
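Delayed-death screen, second-generation endpoint: infected erythrocytes, 2% hematocrit, 0.05% parasitemia final; 96 hours at 37 C, 5% CO2; luciferase detection reagent; luminescence decrease equals reduced growth.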
Pf growth 48h: Primary qHTS for delayed death inhibitors of the malarial parasite plastid, 48 hour incubation | P. falciparum luciferase growth in erythrocytes, 48 h | Potency, µM (doses to about 28.7 µM), actives largely listed as inhibitors | 5.9% of 310,000 active | AID 504832, 2011
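Firefly luciferase activity from engineered P. falciparum reports growth; inhibitors lower the luminescent signal. Cultures contained 2% hematocrit erythrocytes at 0.1% final parasitemia.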
HCV inh: qHTS Assay for Inhibitors of Hepatitis C Virus (HCV). Potency, µM (titrated, usually from 41.8 µM), most hits filed as inhibitors. Huh7.5.1 HCVcc-Cre infection, luciferase reporter, 44 h. AID 651820, 2012. 3.4% of 340,000 active
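Compounds are dispensed onto cells plated 4 h earlier at 1,000 per well, with HCVcc-Cre virus (about 0.5 moi) added next. Following 44 h of culture, luminescent signal is measured for 15 sec after 15 min with substrate at room temperature.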
AMA1 RON2 block: qHTS for Inhibitors of AMA1-RON; Towards Development of Antimalarial Drug Lead: Primary Screen. Plasmodium falciparum AMA1 (3D7) - RON2 peptide interaction. AlphaScreen AMA1-biotinylated RON2 peptide binding. Potency, µM (doses to about 58.2 µM), usual class: inhibitors. 0.2% of 360,000 active; also: nearly all actives have a fitted effect of over 45% in size
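AMA1 (3D7) with his tag at 25 nM final met compounds first, then biotinylated RON2 peptide at 25 nM; detection used donor plus acceptor beads, 10 µg/mL apiece, read by AlphaScreen after 30 min at room temperature.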
Hits are given with their value; 0 = inactive; ? = inconclusive; - = not tested or not shown; [ ] = another dose, or the depositor's remark. The list is not random: actives were taken first. Their share in the collection is about 11%. Calls follow the shape of the dose curve; as a rule, active = well fitted curve in the direction sought with a large enough effect; inconclusive = small, poorly fitted or top-dose-only effect, or another doubt; inactive = no such curve, though single readings can be large; an effect the other way counts as inactive or inconclusive.

SMILES	Pf growth 96h	Pf growth 48h	HCV inh	AMA1 RON2 block
CC(C)=C[C@@H]1C[C@H](C)[C@H]2CC[C@H](C)c3c(O)c(O)c(C)c1c32	10.4µM	3.7µM	?	0
Cc1cc(N2CCOCC2)nc(SCc2c(Cl)cccc2Cl)n1	0	0	11µM	0
CC(=O)c1ccc(NC(=O)CN2CCOCC2)cc1	13µM	0	0	0
CCOc1ccc(CCNC(=O)COC(=O)c2ccc(C)s2)cc1OCC	10.4µM	0	0	0
O=[N+]([O-])c1cc(S(=O)(=O)Nc2ccccc2)ccc1N1CCN(c2ccccc2)CC1	?	?	13µM	?
CCOC(=O)N1CCC(NC(=O)CSc2cc(=O)n(C)c3ccccc23)CC1	13µM	0	0	0
COc1ccc(C2=CSC3=C(C(=O)c4cccc(S(=O)(=O)N(C)C)c4)CCN23)cc1	8.28µM	-	0	0
Cc1nc2c(c(=O)n1CCC1=CCCCC1)c1nc3ccccc3nc1n2/N=C/c1ccco1	9.28µM	10.4µM	?	0
CCOc1cccc(CN2CCN(CCc3ccccc3)C(CCO)C2)c1O (stereo not given)	0	?	0	0
Cc1cc(S(=O)(=O)Nc2ccc(C(=O)NCCN3CCOCC3)cc2)ccc1F	-	-	-	0
O=C(COC(=O)c1ccc(F)cc1)Nc1cc(S(=O)(=O)N2CCOCC2)ccc1N1CCCC1	0	0	0	0
CC1CN(CCCSc2ccc(Cl)cc2)CC(C)O1 (stereo not given)	?	0	12.6µM	0
O=[N+]([O-])c1ccc(NCCNS(=O)(=O)c2ccccc2)c(C(F)(F)F)c1	?	?	0	0
COc1ccc(CCNC(=O)c2sc(=S)n(C)c2N)cc1	1.85µM	0	0	0
CC(C)(C)n1ncc2c(=O)n(CC(=O)N3CCc4ccccc43)cnc21	?	0	0	0
O=C(c1n[nH]c2ccccc12)N1CCOCC1	14.7µM	0	0	0
Cc1ccc(/C=N/n2cnc3sc(C)c(C)c3c2=O)o1	0	0	0	0
NC(=S)NN=C1CCCCCCCCCC1	-	-	11.2µM	0
Cc1cc(C)nc(SCC(=O)c2ccc(O)c(O)c2)n1	0	?	0	0
O=C(OC1CC2CC1[C@H]1CCCCN1C2=O)N1CCN(S(=O)(=O)c2ccccc2)CC1 (stereo not given in full)	-	-	-	0
COc1ccc(C)cc1NC(=O)CN(C)S(=O)(=O)c1ccc2c(c1)c(=O)n(C)c(=O)n2C	0	0	0	0
c1ccc(-c2cc3c(N4CCOCC4)ncnc3s2)cc1	0	0	10µM	0
CCc1nc(N)nc(N)c1-c1ccc(Cl)cc1	4.26µM	0.0828µM	?	0
O=[N+]([O-])c1ccccc1Nc1ccccc1[N+](=O)[O-]	-	-	0	0
C=CCNC(=O)c1ccc(OC2CCN(S(=O)(=O)N(C)C)CC2)cc1	0	0	0	0
SMILES	Pf growth 96h	Pf growth 48h	HCV inh	AMA1 RON2 block
COc1cc(NC(=O)c2cccs2)c(C(=O)OCC(=O)c2cc(C)n(-c3ccc(F)cc3)c2C)cc1OC	2.6µM	0	0	0
COCCN(Cc1ccccc1)C(=O)c1cccc(S(=O)(=O)N2CCN(Cc3ccccc3)CC2)c1	-	-	-	0
Cc1cc(C)nc(NS(=O)(=O)c2ccc(NC(=O)Cc3ccccc3)cc2)n1	13.1µM	0	0	0
CC1=NN(c2ccccc2)C(=O)C1N=Nc1ccccc1 (stereo not given)	?	0	0	?
CCc1nc(N2CCN(C(=O)c3ccco3)CC2)c(C#N)c2c1COC(C)(C)C2	?	10µM	22µM	0
COc1ccccc1CN(Cc1nc2ccccc2c(=O)[nH]1)C(=O)Nc1ccc(C)cc1	-	?	0	0
COc1ccc(OCCCCn2c(CO)nc3ccccc32)cc1	?	0	0	0
Cc1ccc(SC[C@H](C)CN2CC[C@H](NC(=O)OCc3ccccc3)CCC2=O)cc1	?	0	0	0
N#Cc1ccc(-c2csc(NC(=O)c3ccc(S(=O)(=O)N4CCc5ccccc5C4)cc3)n2)cc1	0	0	0	0
O=C(CC1Nc2ccccc2NC1=O)NCC1COc2ccccc2O1 (stereo not given)	0	12µM	0	0
CCCN(C(=O)COC(=O)c1[nH]c(C)c(C(=O)OC)c1C)c1c(N)n(Cc2ccccc2)c(=O)[nH]c1=O	?	15µM	?	0
OCCC1CN(Cc2ccccc2O)CCN1CCc1ccccc1 (stereo not given)	0	9.28µM	0	0
O=C(COc1ccc(F)cc1Br)Nc1ccccc1N1CCOCC1	?	10.4µM	?	0
CN(CCCNC(=O)CSc1cc(=O)n(C)c2cc(Cl)ccc12)Cc1ccccc1	0	0	?	0
Cc1cc(C(=O)N/N=C/c2cc([N+](=O)[O-])ccc2O)c2ccccc2n1	?	9.3µM	?	?
CC(C)(C)n1ncc2c(=O)n(CC(=O)NCc3ccco3)cnc21	0	0	?	0
CC(=O)c1c(C)[nH]c(C(=O)OC(C)C(=O)Nc2ccc(C)c(S(=O)(=O)N3CCOCC3)c2)c1C (stereo not given)	5.2µM	9.3µM	0	0
CC1=NNC(=O)C1CCC(=O)N/N=C/C(Br)=C/c1ccccc1 (stereo not given)	?	0	0	0
CC(C)CCNC(=O)[C@@H](Cc1ccccc1)NC(=O)CC[C@H]1O[C@@H](n2ccc(=O)[nH]c2=O)[C@H](O)[C@@H]1O	-	-	-	0
O=C(CCCOc1ccccc1)Nc1cc(S(=O)(=O)N2CCOCC2)ccc1N1CCOCC1	?	?	0	0
O=C(NCCC1CCCCN1S(=O)(=O)c1ccccc1)C(=O)NCc1cccnc1 (stereo not given)	?	0	0	0
Cc1ccc(S(=O)(=O)N(C)c2ccc(C(=O)N(C)Cc3nc4ccccc4c(=O)[nH]3)cc2)cc1	5.86µM	11.7µM	0	0
Cc1cc(N/N=C2\CC(C)CC(C)(C)C2)nc2ccccc12 (stereo not given)	?	?	?	0
CC(CCCC(C)(C)O)NC(=O)c1ccc(OC2CCN(C(=O)C3CC3)CC2)cc1 (stereo not given)	?	0	0	0
S=c1[nH]nc(-c2ccc3ccccc3n2)n1-c1cc(Cl)cc(Cl)c1	4.15µM	0	?	0
COCCN(C(=O)COC(=O)c1c(NC(C)=O)sc(C)c1C)c1c(N)n(Cc2ccccc2)c(=O)[nH]c1=O	10µM	?	?	0
Cn1nc(C(F)(F)F)c(C(=O)Nc2cccc(Cl)c2)c1Cl	?	0	0	0
Cn1c(-c2ccccc2)c[n+]2c1-c1ccccc1C2	?	0.586µM	11.2µM	0
OCC[C@@H]1C[C@@H](O)[C@H](O)[C@@]2(Cc3ccccc3O2)O1	0	0	0	0
